Assay outcomes deposited in PubChem by National Center for Advancing Translational Sciences (NCATS).
Casp1 inh = qHTS Assay for Allosteric/Competitive Inhibitors of Caspase-1; hit rate 0.03% among 75,000; Caspase-1 enzyme, Ac-WEHD-AFC fluorogenic rate; Potency, µM (titrated, usually from 57.5 µM), hits mostly inhibitors
Target sequence (P29466 120-297 limits assumed): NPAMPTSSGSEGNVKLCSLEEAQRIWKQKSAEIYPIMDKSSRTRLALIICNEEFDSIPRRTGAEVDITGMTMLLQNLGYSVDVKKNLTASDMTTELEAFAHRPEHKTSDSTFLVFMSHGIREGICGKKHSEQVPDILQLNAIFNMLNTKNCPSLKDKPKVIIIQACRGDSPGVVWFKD
Target sequence (P29466 317-404 limits assumed): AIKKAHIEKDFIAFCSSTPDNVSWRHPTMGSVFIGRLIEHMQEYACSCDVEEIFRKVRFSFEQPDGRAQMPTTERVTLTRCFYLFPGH
TSHR agonist = qHTS Assay for Agonists of the Thyroid Stimulating Hormone Receptor | hit rate 0.48% among 73,000 | HEK293-CNG-TSHR cells (CNG channel as cAMP sensor), membrane potential dye, cAMP | Potency, µM (highest dose often 57.1 µM), most hits filed as activators; active means well fitted activation curve with a large enough effect in the main read-out, with a control signal flat, not every such curve was filed as active; inconclusive means small, poorly fitted or top-dose-only effect, or a change in a side signal; inactive means no such curve, though single readings can be large or run the other way; reference of the percent scale not stated here;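 further: the control signal comes from parental cells without the receptor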
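cAMP rise detected as CNG-channel membrane depolarization by fluorescent dye (emission 590 nm), 30 min after compound, following 60 min dye loading containing 100 uM RO 20-1724 at room temperature. Cells: TSHR/CNG HEK 293, with parental CNG HEK 293 as control.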
HEK293 cAMP ctrl = qHTS Assay for Agonists of the Thyroid Stimulating Hormone Receptor: Activators of Intracellular cAMP Concentrations in Parental HEK 293 | Potency, µM (top dose mostly 57.1 µM), most hits filed as activators | parental HEK293 CNG cAMP sensor, membrane potential fluorescence | hit rate 2.5% among 73,000; further: nearly all actives have a fitted effect of over 55% in size
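Counterscreen for endogenous-receptor signalling: CNG-channel HEK 293 cells report cAMP rise by membrane depolarization. After 60 min dye equilibration with 100 uM RO 20-1724, compounds incubated 30 min before bottom-read fluorescence at 590 nm.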
Caspase-7 inhib = qHTS Assay for Allosteric/Competitive Inhibitors of Caspase-7. P55210. recombinant caspase-7, Ac-DEVD-AFC fluorescence rate. Potency, µM (highest dose often 57.5 µM), actives largely listed as inhibitors. hit rate 0.02% among 75,000. AID 889, 2007; active means well fitted inhibition curve with a large enough effect in the main read-out, with a control signal flat, not every such curve was filed as active; inconclusive means small, poorly fitted or top-dose-only effect, or a change in a side signal
Target sequence (P55210 24-198 limits assumed): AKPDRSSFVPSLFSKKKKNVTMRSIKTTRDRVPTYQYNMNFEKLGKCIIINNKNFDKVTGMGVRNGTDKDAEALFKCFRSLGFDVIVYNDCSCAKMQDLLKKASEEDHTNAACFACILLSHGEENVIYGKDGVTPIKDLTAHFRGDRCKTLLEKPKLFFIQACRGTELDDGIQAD
Target sequence (P55210 207-303 limits assumed): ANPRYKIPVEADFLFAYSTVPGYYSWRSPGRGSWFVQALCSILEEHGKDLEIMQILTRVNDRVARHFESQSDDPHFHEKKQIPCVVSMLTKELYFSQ
A number is an active result; n = inactive; u = inconclusive; x = not tested or not shown; [ ] = remark or other dose. Hits are enriched below; roughly 2.6% of the tested compounds scored in any of these assays. Unless noted, the call rests on the fitted dose curve; in most records, active means well fitted curve in the direction sought with a large enough effect; inconclusive means small, poorly fitted or top-dose-only effect, or another doubt; inactive means no such curve, though single readings can be large; an effect the other way counts as inactive or inconclusive.

SMILES | Casp1 inh | TSHR agonist | HEK293 cAMP ctrl | Caspase-7 inhib
OCCNc1nc(C2CC2)nc2c1nnn2Cc1ccccc1Cl | n | n | n | n
CC(C)CCN1CCc2nc(COc3ccccc3)c3c(c2C1)COC(C)C3 (stereo not given) | n[11.5 µM] | n[11.4 µM] | n[11.4 µM] | n[11.5 µM]
C=CCn1c(NCc2ccccc2)nc2ccccc21 | n | n | n | n
Cc1ccc(-c2nc(=S)c3c(n2Cc2ccco2)CCCC3)cc1 | n | u | 2.51µM | n
Cc1onc(-c2ccccc2)c1C(=O)N1CCCN(C(=O)c2c(-c3ccccc3)noc2C)CC1 | n | n | n | n
O=C(NCc1ccco1)C(c1cccs1)N(C(=O)Cc1cccs1)c1ccccc1 (stereo not given) | n | u | 12.6µM | n
CC(C)C[C@@H](CC(=O)N[C@H](CC(=O)N[C@@H]1CCNC[C@H]1C(=O)N[C@H](CC(=O)N[C@@H](CCC(=O)O)CC(=O)O)CC(C)C)C(C)C)NC(=O)[C@@H]1CCCC[C@H]1N | x | x | n | x
NC(N)=NC[C@@H]1CCCCCCN1 | n[11.5 µM] | n[11.4 µM] | n[11.4 µM] | n[11.5 µM]
CCC(C)(C)NC(=O)C(c1cccn1C)N(Cc1ccccc1)C(=O)Cn1nnc2ccccc21 (stereo not given) | n | u | 10µM | n
CCOC(=O)c1cc2sc(C)cc2n1CC(=O)N1CCc2ccccc21 | n | u | 7.94µM | n
Cc1ccccc1-c1nc(CN2CCC(C(=O)N3CCC(C(N)=O)CC3)CC2)c(C)o1 | n | n | n[11.4 µM] | n
COc1ccc(CNC(=O)C(c2ccco2)N(Cc2cccs2)C(=O)Cc2cccs2)cc1 (stereo not given) | n | u | 20µM | n
CC1=C(C(=O)Nc2ccccc2)C(c2ccco2)C(C#N)=C(SCC(=O)OC(C)C)N1 (stereo not given) | n | u | 20µM | n
Cc1ccc(C(=O)N2CCN(c3ccccc3)CC2)cc1C | n | u | 25.1µM | n
Cc1cc(-c2nnco2)c(C)n1-c1ccccc1 | n | u | 20µM | n
O=C(NCCc1ccccc1)c1cccnc1N1CCCCCC1 | n | u | u | n
CC1CC(C)CN(C(=O)COC(=O)c2cc3ccccc3cc2O)C1 (stereo not given) | n | u | 31.6µM | n
CCOC(=O)c1cc2sccc2n1CC(=O)N1CCCc2ccccc21 | n | u | u | n
O=c1c[n+](CC[n+]2cc(=O)o[nH]2)[nH]o1 | n[11.5 µM] | n[11.4 µM] | n[11.4 µM] | n[11.5 µM]
COCCNc1nc(C(C)(C)C)nc2c1nnn2Cc1ccccc1Cl | n | u | 2.51µM | n
CC(C)c1cc(C(F)(F)F)nc(NNc2nc(C(C)C)cc(C(F)(F)F)n2)n1 | n[11.5 µM] | u | 5.01µM | n[11.5 µM]
Cc1ccc(S(=O)(=O)Oc2ccc(N=Nc3ccc(-c4ccc(N=Nc5c(O)ccc6cc(S(=O)(=O)O)cc(S(=O)(=O)O)c56)c(C)c4)cc3C)cc2)cc1 | n | n | n | n
CC1CCN(C(=O)COC(=O)c2cc3ccccc3cc2O)CC1 | n | u | 0.199µM | n
CC(C)OC(=O)c1cn(-c2ccccc2)nc1-c1ccco1 | n | 25.1µM | n | n
COc1cccc(C2CC(c3ccccc3C)n3nc(N)nc3N2)c1 (stereo not given) | n | n | n | n
SMILES | Casp1 inh | TSHR agonist | HEK293 cAMP ctrl | Caspase-7 inhib
CC(C)CN(CC#N)CC(C)C | n[11.5 µM] | n[11.4 µM] | n[11.4 µM] | n[11.5 µM]
Cc1nn(-c2ccccc2)c2c1/C(=N/O)CC(C)(C)C2 | n | u | 25.1µM | n
COc1ccc(N(C(=O)Cn2nnc3ccccc32)C(C(=O)NCc2ccco2)c2ccc(C)o2)cc1 (stereo not given) | n | 25.1µM | n | n
C[C@@H](c1ccccc1)N1C(=O)[C@H]2[C@H]3[C@H](O)[C@H](O)C/C(=N/OC[C@@H](O)COCc4ccco4)[C@H]3CC[C@@H]2C1=O | n[11.5 µM] | n[11.4 µM] | n[11.4 µM] | n[11.5 µM]
CCOC(=O)c1ccccc1NC(=O)c1cccs1 | n | u | 25.1µM | n
O=C1c2ccccc2C(=O)N1Cc1nc(-c2ccncc2)no1 | n | n | n | n
Cc1cc(C#N)c(C)n1-c1cc(C(F)(F)F)ccc1N1CCOCC1 | n | u | 12.6µM | n
O=C1C2C3CCCC3=C3CCCC3C2C(=O)N1c1cccc(Cl)c1 (stereo not given) | n | u | u | n
O=C1C2=CC[C@H]3C(=O)N(C[C@@H]4CCCO4)C(=O)[C@@H]3[C@@H]2[C@H](O)[C@@H]2O[C@H]12 | n[11.5 µM] | n[11.4 µM] | n[11.4 µM] | n[11.5 µM]
CO/N=C(/C)CCC(=O)OC[C@@H]1O[C@H](C#Cc2ccccc2)C=C[C@@H]1Oc1ccc(C)cc1 | n[11.5 µM] | n[11.4 µM] | n[11.4 µM] | n[11.5 µM]
COCCN(C(=O)Cn1nnc2ccccc21)C(C(=O)NC1CCCC1)c1cc(OC)ccc1OC (stereo not given) | n | u | 25.1µM | n
COC(=O)c1cc(COc2ccc3oc(C)c(C(=O)OC)c3c2)c(C)o1 | n | u | 15.8µM | n
O=C(O)[C@@H]1[C@@H]2C[C@H]3c4[nH]c5ccccc5c4CCN3C[C@@H]2CC[C@@H]1O | n | u | u | n
CN(C)C=Nc1ncc2c3ccccc3n(Cc3ccccc3)c2c1C#N | n | u | 31.6µM | n
CC(C)CN1CCC2(CC1)CCN(C(=O)c1cc(C(F)(F)F)cc(C(F)(F)F)c1)CC2 | n | u | u | n
COC(=O)c1cc(COc2ccc3ccc(=O)oc3c2)c(C)o1 | n | n | n | n
N#Cc1ccccc1OC[C@H](O)CNCCNC(=O)Nc1ccccc1 | n | n | n | n
CCOC(=O)c1c(C2CCN(C(=O)OCC)CC2)nc2ccccn12 | n | u | 0.316µM | n
COc1cccc(-c2nc(=S)c3c(n2Cc2ccco2)CCCC3)c1 | n | u | u | n
O=C(NC1=NCCS1)c1ccc2c(c1)C(=O)N(Cc1ccco1)C2=O | n | n | n | n
Cc1ccc(C(C(=O)NCc2ccco2)N(CCc2ccccc2)C(=O)Cn2nnc3ccccc32)o1 (stereo not given) | n | u | 12.6µM | n
N=c1c(C(=O)NCc2ccco2)cc2c(=O)n3ccccc3nc2n1Cc1ccccc1 | x | u | n | u
CCOC(=O)c1ccccc1NC(=O)c1ccccc1SC | n | u | u | n
CCCS(=O)(=O)N1CCN(C(=O)c2cccnc2)CC1 | n | n | n | n
O=C(CN(CCc1ccccc1)C(=O)Cn1nnc(-c2cccs2)n1)NCc1ccco1 | n | u | 25.1µM | n
SMILES | Casp1 inh | TSHR agonist | HEK293 cAMP ctrl | Caspase-7 inhib
O=C(c1cccc(C(=O)N2CCN(Cc3ccccc3)CC2)c1)N1CCN(Cc2ccccc2)CC1 | n | u | 1.26µM | n
c1ccc(-n2cnc3cc(NCc4ccccn4)ccc32)cc1 | n | n | n | n
O=C1[C@@H]2C(c3ccccc3Cl)=NO[C@@H]2C(=O)N1Cc1ccccc1 | n | 3.16µM | n | n
COc1ccccc1CNc1cc(-c2c(C)noc2C)ncn1 | n | u | u | n
CC(C)CCNC(=O)C(c1ccco1)N(Cc1cccs1)C(=O)Cn1nnc2ccccc21 (stereo not given) | n | u | 6.31µM | n
COc1ccc(OC)c(C(C(=O)NCc2ccco2)N(C(=O)Cn2nnc3ccccc32)C(C)C)c1 (stereo not given) | n | u | 15.8µM | n
